Assay results: PubChem BioAssay (Tox21)
Several values for one entry are separate records, joined by “and”; a condition that tells them apart may be missing. Equal values may be shown once. Records with an inconclusive call do not appear. Where a call stands in place of a potency, no number is given. The source holds several records for some structures; these can differ, active in one and inactive in another. Activity calls are given as the source filed them. Calls follow the shape of the full dose curve.

Experiment: qHTS assay to identify small molecule agonists of the hypoxia (HIF-1) signaling pathway - cell viability counter screen (AID 1224844); also: nearly all actives have a fitted effect of over 50% in size
Conditions: HRE-bla ME-180 viability, CellTiter-Glo luminescence, 17 h; series mostly up to 76.8 µM
Source text: National Center for Advancing Translational Sciences [NCATS]
NIH Chemical Genomics Center [NCGC]
U.S. Environmental Protection Agency [EPA]
National Institutes of Environmental Health Sciences [NIEHS]
National Toxicology Program [NTP]
U.S. Food and Drug Administration [FDA]
Hypoxia-inducible factor-1 (HIF-1) is the major hypoxia-regulated transcription factor that controls cellular responses to low oxygen concentration. HIF-1 is composed of two subunits: hypoxia responsive HIF-1-alpha and constitutively expressed HIF-1-beta, which is also known as aryl hydrocarbon receptor nuclear translocator. During hypoxic conditions, HIF-1-alpha heterodimerizes with HIF-1-beta and translocates into the nucleus where the HIF-1 complex binds to the hypoxia-response element (HRE) and activates expression of target genes such as VEGF (vascular endothelial growth factor). The HIF-1 pathway is essential to normal growth and development, and is involved in the pathophysiology of cancer, inflammation, and ischemia.
Using a beta-lactamase reporter-gene under control of the hypoxia response element, a cell-based assay [CellSensor(TM) HRE-bla ME-180 from Life Technologies, Carlsbad, CA] was used to measure hypoxia-induced signaling. Tox21 10K library compounds were measured for their ability to induce the reporter gene activity. The cytotoxicity of the Tox21 compound library against HRE-bla ME-180 cell line was tested in parallel by measuring cell viability using CellTiter-Glo assay (Promega, Madison, WI) in the same assay wells.
Tox21 Assay Protocol Summary:
HRE-bla ME-180 cells were dispensed at 2,000 cells per well in 6 uL of assay medium containing 0.5% dialyzed FBS into black wall/clear-bottom 1536-well plates using a Multidrop Combi (Thermo Scientific, Waltham, MA) dispenser. After the assay plates were incubated at 37C and 5% CO2 for 5 hrs, 23 nL of compounds dissolved in DMSO, positive controls or DMSO only was transferred to each well of the assay plate using a Pintool station (Kalypsys, San Diego, CA). The assay plates were incubated at 37C and 5% CO2 for 17 hrs. One uL of LiveBLAzerTM B/G FRET substrate (CCF4-AM) (Life Technologies) was added to each well using a Flying Reagent Dispenser (FRD, Aurora Discovery, San Diego, CA). After 2 hr incubation at room temperature, fluorescence intensity (405 nm excitation, 460 nm and 530 nm emissions) was measured using an Envision plate reader (PerkinElmer, Shelton, CT). For cytotoxicity, 4 ul/well of CellTiter-Glo reagent was added into the assay plates using an FRD. After 30 min incubation at room temperature, the luminescence intensity was measured using a ViewLux plate reader (PerkinElmer).
Potency is read from the fitted curve at half-maximal effect.

Row | SMILES | Potency
1 | C=C1CC[C@H](O)CC1=C/C=C1\CCC[C@]2(C)[C@@H]([C@H](C)/C=C/[C@H](C)C(C)C)CC[C@@H]12 | 43.3 µM (active) and 34.7 µM (active)
2 | OCCOCCOCCOCCO | inactive
3 | Nc1nc2ncc(CNc3ccc(C(=O)N[C@@H](CCC(=O)O)C(=O)O)cc3)nc2c(=O)[nH]1 | inactive
4 | O=C1CCCCC1 | inactive
5 | COCC(C)O (stereo not given) | inactive
6 | CC(C)(C)C1CCC(O)CC1 (stereo not given) | inactive
7 | CC1CC(OC(=O)c2ccccc2O)CC(C)(C)C1 (stereo not given) | 48.5 µM (active) and inactive
8 | C=CC(=O)OCCCCCCCC(C)C | inactive
9 | Cc1cc(NS(=O)(=O)c2ccc(N)cc2)no1 | inactive
10 | ClC1=C(Cl)C(Cl)(Cl)C(Cl)=C1Cl | 11 µM (active) and 6.17 µM (active)
11 | O=C(c1cc(O)c(O)c(O)c1)c1ccc(O)c(O)c1O | inactive
12 | CCCCCCC(C)(C)S | inactive
13 | Oc1ccc2ccccc2c1 | 35.5 µM (active)
14 | CCCCC(CC)C(=O)OCCOCCOCCOC(=O)C(CC)CCCC (stereo not given) | inactive
15 | CN(C)c1cccc(O)c1 | inactive
16 | Cn1c([N+](=O)[O-])cnc1COC(N)=O | inactive
17 | O=C(O)c1cc(-c2ccccc2)nc2ccccc12 | inactive
18 | CC(C)(CO)COC(=O)C(C)(C)CO | inactive
19 | NC(=O)/N=N/C(N)=O | inactive
20 | NCCNCCNCCNCCN | inactive

Row | SMILES | Potency
21 | CCCCC/C=C\C/C=C\CCCCCCCC(=O)OC | inactive
22 | C[C@@H](O)[C@H]1C(=O)N2C(C(=O)O)=C(S[C@@H]3CN[C@H](C(=O)N(C)C)C3)[C@H](C)[C@H]12 | inactive
23 | CC(=O)Nc1ccc(C(=O)O)cc1 | inactive
24 | Nc1cc(-c2ccncc2)c[nH]c1=O | inactive
25 | CC(C)n1c(/C=C/[C@@H](O)C[C@@H](O)CC(=O)O)c(-c2ccc(F)cc2)c2ccccc21 | inactive
26 | C=C(C)C(=O)OCCC[Si](OC)(OC)OC | inactive
27 | CCC(C)C=O (stereo not given) | inactive
28 | C=C(C#N)C(=O)OCC | inactive
29 | O=S(=O)(Oc1ccc(Cl)cc1Cl)c1ccccc1 | inactive
30 | CCCCCCOC(C)=O | inactive and 27.5 µM (active)
31 | CC(=O)CCc1ccccc1 | inactive
32 | O=C(Oc1ccccc1)c1ccc(O)cc1 | inactive
33 | CCCCC(CC)COC(=O)CCCCCCCC(=O)OCC(CC)CCCC (stereo not given) | inactive
34 | CC(C)(C)C(=O)C1C(=O)c2ccccc2C1=O | inactive
35 | C=C(C)C(=O)OCCCCCCCCCCCC | inactive
36 | CC1=C(CC(=O)O)c2cc(F)ccc2/C1=C\c1ccc(S(C)=O)cc1 (stereo not given) | inactive
37 | O=[N+]([O-])C(CO)(CO)CO | inactive
38 | NCCc1ccc(O)c(O)c1 | inactive
39 | C/C=C(C)/C=C/C=C(C)C | inactive
40 | CCCCCCCCCCCCOCC1CO1 (stereo not given) | inactive
